Data on 40 compounds can be found in PubChem BioAssay (Tox21).

Each structure is given as a SMILES string. Inconclusive results are not listed. Values without a mark were called inactive. Active and inactive are the calls of the source. Calls follow the shape of the dose curve; as a rule, active = well fitted cell-killing curve with a large enough effect in the repeat runs; inconclusive = weak or mixed curves, or effect the other way; inactive = flat fitted curve, though single readings scatter.
% is scaled to controls: 0 for no effect and ±100 for the full control effect; potency is read from the fitted curve at half-maximal effect.

The experiment is described as follows: cAMP Responsive Elements (CRE) small molecule agonists, cell-based qHTS assay: qHTS cell viability counter screen (AID 2060914). Also: nearly all actives have a fitted effect of over 50% in size. To be noted: CRE-bla HEK293T viability, CellTiter-Glo luminescence, 5 h; series mostly up to 92.4 µM; activity change, negative = cytotoxicity: at the top concentration. An excerpt: National Center for Advancing Translational Sciences [NCATS]
Division of Preclinical Innovation [DPI]
U.S. Environmental Protection Agency [EPA]
National Institutes of Environmental Health Sciences [NIEHS]
National Toxicology Program [NTP]
U.S. Food and Drug Administration [FDA]
CREB (cyclic-AMP Responsive Element Binding Protein) is a cellular transcription factor. It binds to certain DNA sequences called cAMP Responsive Elements (CRE) and regulates the transcription of the genes. […] This cell line can be used to find agonists/antagonists of the cyclic AMP signaling pathway. The activation of the report gene under culture conditions can be detected by fluorescence intensity. This cell line has been used to screen the Tox21 10K compound library to identify agonists that induce oxidative stress. The cytotoxicity of the Tox21 compound library against the CRE-bla cell line was tested in parallel by measuring the cell viability using CellTiter-Glo assay (Promega, Madison, WI) in the same wells.
Tox21 Assay Protocol Summary:
CRE-bla Hek 293T cells were suspended in assay medium (DMEM containing 10% dialyzed FBS, 0.1 mM NEAA, 1 mM sodium pyruvate and 25 mM HEPES) and dispensed at 2,000 cells/5 uL /well into 1536-well black wall/clear bottom plates using a Multidrop Combi (ThermoFisher Scientific, Waltham, MA) dispenser. After the assay plates were incubated at 37 C/5% CO2 for 18 hrs, 23 nL of compounds dissolved in DMSO, positive controls or DMSO only was transferred to the assay plate by a pintool workstation (Kalypsys, San Diego, CA). After the plates were incubated at 37 C/5% CO2 for 3 hrs, 1 uL of LiveBLAzer B/G FRET substrate (Invitrogen, Carlsbad, CA) was added to each well using Bioraptr Flying Reagent Dispenser (FRD, Aurora Discovery, San Diego, CA). The plates were incubated at room temperature for 2 h, then fluorescence intensities were measured using an Envision plate reader (PerkinElmer, Shelton, CT) at Excitation 405nm, Emission 460nm and 530nm. The % activity was determined from the ratio of 460nm/530nm. For cell viability readout that measures cytotoxicity, 4 uL /well of CellTiter-Glo reagent was added into the assay plates using Bioraptr FRD. After 30 min incubation at room temperature, the luminescence intensity in the assay plates was measured using a ViewLux (PerkinElmer, Shelton, CT) plate reader.
Background: Quantitative high-throughput screening tests each substance at several concentrations.
Take `O=C(O)CCSCCC(=O)O`: the “activity change, negative = cytotoxicity” value is 13.2%.

On to `NC(=NCCCCCCN=C(N)/N=C(\N)Nc1ccc(Cl)cc1)/N=C(\N)Nc1ccc(Cl)cc1`, for which the Potency is 48.1 µM (active). In the case of `CCn1nc(Cc2ccccc2)cc1C1CCN(C[C@H]2C[C@H](N(C)[C@@H](C(=O)O)C(C)C)C[C@@H]2c2cccc(F)c2)CC1`, the “activity change, negative = cytotoxicity” value was 5.02%. Same read-out and setting: with `CCCCCCCC(=O)OC` the figure was 17.3%; with `CC(COc1ccccc1)NC(C)C(O)c1ccc(O)cc1` (stereo not given), -13.6% [at 42.5 µM]. Turning to `O=c1[nH]cnc2c1ncn2[C@H]1CC[C@@H](CO)O1`, the Potency result is “inactive”. Take `CC(O)CN(CCCN(C)C)CCCN(C)C` (stereo not given): the “activity change, negative = cytotoxicity” value is 3.15%. For the compound `Cc1ccc(C(C)C)c(O)c1`, the Potency result was “inactive”. As to `Cc1cccc(C)c1C`, the “activity change, negative = cytotoxicity” value was -4.11%.

Take `C=C(C)C(=O)OCCOC(=O)C(=C)C`: the Potency result is “inactive”.

On to `O=C(N[C@@H](c1ccccc1)[C@@H]1CCCCN1)c1cccc(C(F)(F)F)c1Cl`, for which the “activity change, negative = cytotoxicity” value was 0.319%.

As to `O=[N+]([O-])c1ccc2ncccc2c1`, the “activity change, negative = cytotoxicity” value was -2.62%. With `COc1ccccc1O`, the Potency entry is “inactive”. Take `CC1(C)OC(=O)NC1=O`: the “activity change, negative = cytotoxicity” value was 0.062%. Consider `CCCCCCCCn1sc(Cl)c(Cl)c1=O`, for which the Potency was 43.3 µM (active). Take `FC(F)(F)/C(=N\OCC1OCCO1)c1ccc(Cl)cc1`: the “activity change, negative = cytotoxicity” value was 0.0783%. Same read-out and setting: with `COc1ccc(-c2coc3cc(O)ccc3c2=O)cc1` the figure was 1.29%. `CCC(C)C1N=C(C)C(C)S1` (stereo not given): the “activity change, negative = cytotoxicity” value is -3.26%. As for `O=c1n(CC2CO2)c(=O)n(CC2CO2)c(=O)n1CC1CO1` (stereo not given), the Potency result was “inactive”.

In the case of `Cc1c(Cl)cccc1Nc1ccccc1C(=O)O`, the “activity change, negative = cytotoxicity” value was 14.5% [at 42.5 µM]. Regarding `OC[C@H]1O[C@@H](Oc2ccc(O)cc2)[C@H](O)[C@@H](O)[C@@H]1O`, the Potency entry is “inactive”.

Consider `O=C1CCCCCCCCCCCCCCCO1`, for which the “activity change, negative = cytotoxicity” value was 16.2%. Consider `CCCCCCCCCCCCCC=O`, for which the activity change, negative = cytotoxicity is 15.9% [at 8.39 µM].

As for `CCOCCOCC`, the “activity change, negative = cytotoxicity” value is -0.172%. `CC/C=C(\C(=O)N[C@@H]1C(=O)N2C(C(=O)OCOC(=O)C(C)(C)C)=C(COC(N)=O)CS[C@H]12)c1csc(N)n1`: the Potency entry is “inactive”. Regarding `O=C(O)c1ccccc1C(=O)Nc1ccc(S(=O)(=O)Nc2nccs2)cc1`, the “activity change, negative = cytotoxicity” value was -3.91% [at 42.5 µM]. Same read-out and setting: with `O=C(Nc1ccc(C(=O)O)c(O)c1)c1ccccc1` the figure was -4.01% [at 42.5 µM]; with `COc1cc(OC)nc(NC(=O)NS(=O)(=O)Nc2ccccc2C(=O)N(C)C)n1`, 0.332%. Same read-out and setting: with `O=C1CCCCO1` the figure was 6.48%; with `CC1(C)SC(C)(C)SC(C)(C)S1`, 6.29%.

As to `CC1=CCC(=O)O1`, the “activity change, negative = cytotoxicity” value is -3.73%. As for `O=C(Oc1ccccc1)c1ccccc1O`, the Potency entry was “inactive”. Take `COc1ccc(-n2nc(C(F)F)cc2-c2ccc(S(C)=O)cc2)cc1` (stereo not given): the “activity change, negative = cytotoxicity” value was -0.0742%.

With `CC(C)(C)NCCO`, the “activity change, negative = cytotoxicity” value was 2.12%. Turning to `CC(C)COCC(CN(Cc1ccccc1)c1ccccc1)N1CCCC1` (stereo not given), the “activity change, negative = cytotoxicity” value is -21.7% [at 42.5 µM]. For the compound `O=C(c1ccc(OCCN2CCCCC2)cc1)c1c(-c2ccc(O)cc2)sc2cc(O)ccc12`, the Potency result was “inactive”. For `O=C=NCc1cccc(CN=C=O)c1`, the activity change, negative = cytotoxicity is -0.289% [at 18.9 µM]. Same read-out and setting: with `Cc1ccc(N/N=c2\c(=O)cc/c(=N\Nc3ccc(S(=O)(=O)O)cc3)c2=O)c(C)c1` the figure was -5.84%; with `NCC[C@H](O)C(=O)N[C@@H]1C[C@H](N)[C@@H](O[C@H]2O[C@H](CN)[C@@H](O)[C@H](O)[C@H]2O)[C@H](O)[C@H]1O[C@H]1O[C@H](CO)[C@@H](O)[C@H](N)[C@H]1O`, -8.14% [at 0.349 µM]; with `CN(C)CCCNCCCN(C)C`, 8.66%.
